# Assay results from the supplement of paper PMC7530171.
# Counter-ions that a name gives are not always drawn. ± gives the standard deviation.
# Test system: THP-1 macrophages infected with Mycobacterium tuberculosis H37Rv
# Experiment: intracellular M.tb growth inhibition relative to DMSO (0) and 4 uM bedaquiline (100); higher = stronger inhibition of intracellular bacterial growth
# Conditions: 10 µM; 4 days
# Protocol: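 OICR kinase inhibitor library screened in duplicate at 10 uM against THP-1 macrophages (PMA-differentiated) infected with M. tuberculosis H37Rv-pTEC27 (tdTomato RFP), 4 days at 37 C. Rows with complete host cell loss (placeholder inhibition 0, cell loss 100) were removed.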
row,SMILES,intracellular M.tb growth inhibition [%]
1,O=C1NCCCc2c1oc1ccc(O)cc21,11 ± 28
2,CCn1c(-c2nonc2N)nc2c(C#CC(C)(C)O)ncc(OC[C@H]3CCCNC3)c21,-124 ± 170
3,Nc1nc(Nc2ccc(S(N)(=O)=O)cc2)nn1C(=S)Nc1c(F)cccc1F [Cdk1/2 Inhibitor III],-193 ± 240
4,O=c1[nH]ccc2c(S(=O)(=O)N3CCCNCC3)cccc12 [HA 1100 hydrochloride],-142 ± 180
5,CCN1/C(=C/C(C)=O)Sc2ccc(OC)cc21,-98.4 ± 120
6,CC(C)CCN1c2nc(Nc3cc(F)c(O)c(F)c3)ncc2N(C)C(=O)C1C (stereo unspecified),-228 ± 190
7,O=C1NC(=O)[C@@H](c2cn3c4c(cccc24)CCC3)[C@@H]1c1c[nH]c2ccccc12,-118 ± 200
8,C/C(=N\N=C(N)N)c1ccc(NC(=O)Nc2ccc(/C(C)=N/N=C(N)N)cc2)cc1,63.3 ± 10
9,O=c1oc2c(O)c(O)cc3c(=O)oc4c(O)c(O)cc1c4c23 [Ellagic acid],-20.9 ± 30
10,CCc1cncnc1N1CCN(Cc2nc3ccc(C(F)(F)F)cc3[nH]2)CC1,16.2 ± 23
11,O=S(=O)(c1cccc2c(Cl)cccc12)N1CCCNCC1 [ML 9 hydrochloride],-14 ± 4.8
12,C[C@@H](Oc1cc(-c2cnn(C3CCNCC3)c2)cnc1N)c1c(Cl)ccc(F)c1Cl,-114 ± 120
13,CC[C@H](Nc1ncnc2[nH]cnc12)c1nc2cccc(F)c2c(=O)n1-c1ccccc1,-236 ± 290
14,COc1ccc(Cl)cc1NC(=O)Nc1cc(C)nc2ccccc12,59.1 ± 9.6
15,NC(=O)Nc1sc(-c2ccc(F)cc2)cc1C(N)=O,-19 ± 13
16,CC(=O)c1ccc(N2CCOCC2)cc1O,-148 ± 170
17,COc1ccc(-c2ccc3c(N4CCOCC4)nc(N4C[C@@H](C)O[C@@H](C)C4)nc3n2)cc1CO,-282 ± 370
18,NC(=O)c1sc2c([N+](=O)[O-])cc(C(F)(F)F)cc2[n+]1[O-] [Cyclapolin 9],-65.9 ± 140

row,SMILES,intracellular M.tb growth inhibition [%]
1,Cn1cc(/C=C2\C(=O)Nc3cccnc32)c2ccccc21,-49.9 ± 14
2,Cn1c(=O)c(Oc2ccc(F)cc2F)cc2cnc(NC3CCOCC3)nc21,-140 ± 130
3,Cc1cccc(-c2[nH]c(C(C)(C)C)nc2-c2ccc3c(c2)OCO3)n1,-67.3 ± 53
4,C[S+]([O-])c1ccc(-c2nc(-c3ccc(F)cc3)c(-c3ccncc3)[nH]2)cc1 (stereo unspecified),14.3 ± 12
5,NC(=O)c1ccc2nc(-c3ccc(Oc4ccc(Cl)cc4)cc3)[nH]c2c1 [Chk2 Inhibitor II],38.6 ± 14
6,COc1cc(Nc2ncc3c(n2)-c2ccc(Cl)cc2C(c2c(F)cccc2OC)=NC3)ccc1C(=O)O,-73.6 ± 120
7,COc1cc2c(Oc3ccc4[nH]c(C)cc4c3F)ncnc2cc1OCCCN1CCCC1 [Cediranib],6.57 ± 9.3
8,Oc1c2ccccc2c2c3c(cccc13)N=N2,12.9 ± 20
9,COc1cccc(-c2cc(=O)c3ccccc3o2)c1N,27.4 ± 15
10,CCOc1cc2ncc(C#N)c(Nc3ccc(OCc4ccccn4)c(Cl)c3)c2cc1NC(=O)/C=C/CN(C)C [Neratinib],-146 ± 210
11,CO[C@H]1C[C@@H]2CC[C@@H](C)[C@@](O)(O2)C(=O)C(=O)N2CCCC[C@H]2C(=O)O[C@H]([C@H](C)C[C@@H]2CC[C@@H](OCCO)[C@H](OC)C2)CC(=O)[C@H](C)/C=C(\C)[C@@H](O)[C@@H](OC)C(=O)[C@H](C)C[C@H](C)/C=C/C=C/C=C/1C [Everolimus],3.03 ± 13
12,CCN(CCCOc1ccc2c(Nc3cc(CC(=O)Nc4cccc(F)c4)[nH]n3)ncnc2c1)CCOP(=O)(O)O,-79.3 ± 96
13,Cn1cc(C2=C(c3ccc(Cl)cc3Cl)C(=O)NC2=O)c2ccccc21,-108 ± 200
14,NC(=O)c1ccc2[nH]ccc2c1,10.6 ± 2.2
15,COc1cc2/c(=N/c3ccc(Br)cc3F)nc[nH]c2cc1OCC1CCN(C)CC1 [Vandetanib],64.1 ± 6.5
16,Cc1cc(Nc2cc(N3CCN(C)CC3)nc(Sc3ccc(NC(=O)C4CC4)cc3)n2)n[nH]1,-6.87 ± 4.6
17,O=C(C=Cc1ccccc1)NC(NC(=S)Nc1ccc(Cl)cc1)C(Cl)(Cl)Cl (stereo unspecified),12.9 ± 18
18,CCc1nc(-c2cccc(C)c2)c(-c2ccnc(NC(=O)c3ccccc3)c2)s1,0.0588 ± 120
